Values joined by “and” are separate entries in the source; they are usually repeats but may differ in a detail not shown here. Equal values may be shown once. Compounds without any hit were thinned out: in the full panel of roughly 79,000, 15% have a hit. Where a structure was tested more than once in an assay, its records may differ in their call. Active and inactive are the calls of the source. Cut-off read from the data, not from the text of the source: active = growth inhibition above about 70%; inactive = the rest.
Legend:
[1] = NCI Yeast Anticancer Drug Screen. Data for the rad52 strain (AID 147);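 note: 0% = growth of vehicle-treated control cultures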; details: S. cerevisiae rad52 mutant growth inhibition, stronger effect = higher value
Procedure, shortened: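 Yeast strain carrying a DNA damage repair alteration was exposed to test compounds. Growth inhibition was measured relative to vehicle-treated controls.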

[2] = NCI Yeast Anticancer Drug Screen. Data for the wt1 strain (AID 149);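 note: 0% = growth of vehicle-treated wt1 cultures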; details: S. cerevisiae wt1 strain (SPY 50644) growth inhibition, stronger effect = higher value
Procedure, shortened: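 Compounds are added to wt1 yeast cultures. Growth is then measured. Inhibition is expressed relative to vehicle-treated controls.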

[3] = NCI Yeast Anticancer Drug Screen. Data for the rad50EPP+ strain (AID 151);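 note: 0% = growth of vehicle-treated control cultures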; details: S. cerevisiae rad50 mutant strain, stronger effect = higher value
Procedure, shortened: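 Yeast strain carrying rad50 alteration (rad50EPP+) exposed to compounds; growth inhibition measured relative to vehicle-treated controls.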

[4] = NCI Yeast Anticancer Drug Screen. Data for the rad50 strain (AID 155);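 note: 0% = growth of vehicle-only cultures of the same strain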; details: S. cerevisiae rad50 strain growth inhibition, stronger effect = higher value
Procedure, shortened: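 Inhibition values express reduced yeast growth in compound-treated cultures relative to vehicle-treated controls.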

[5] = NCI Yeast Anticancer Drug Screen. Data for the mec2-1 strain (AID 157); details: S. cerevisiae mec2-1 strain, stronger effect = higher value
Procedure, shortened: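 mec2-1 yeast strain, carrying an alteration in DNA damage repair or cell cycle control, was exposed to compounds; growth inhibition was measured relative to vehicle-treated controls.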

[6] = NCI Yeast Anticancer Drug Screen. Data for the rad14 strain (AID 159);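 note: 0% = growth of vehicle-treated control cultures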; details: S. cerevisiae rad14 strain growth inhibition, stronger effect = higher value
Procedure, shortened: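 A mutant yeast strain defective in DNA damage repair is treated with compound; inhibition of its growth is scored against untreated, vehicle-exposed cultures.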

[7] = NCI Yeast Anticancer Drug Screen. Data for the sgs1 mgt1 strain (AID 161);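 note: 0% = growth of cultures given vehicle only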; details: S. cerevisiae sgs1 mgt1 strain, stronger effect = higher value
Procedure, shortened: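 Growth of a repair-deficient yeast mutant was monitored after compound treatment and expressed as inhibition relative to vehicle-treated cultures.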

[8] = NCI Yeast Anticancer Drug Screen. Data for the CLN2oe strain (AID 163);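 note: 0% = growth of vehicle-only control cultures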; details: S. cerevisiae CLN2oe strain, stronger effect = higher value
Procedure, shortened: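 Yeast cells carrying a defined cell-cycle control alteration were exposed to test compounds. Growth inhibition was scored against vehicle-treated control cultures.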

[9] = NCI Yeast Anticancer Drug Screen. Data for the cln2 rad14 strain (AID 165);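 note: 0% = growth equal to vehicle treated cultures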; details: S. cerevisiae cln2 rad14 strain, stronger effect = higher value
Procedure, shortened: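 Yeast carrying cln2 and rad14 alterations (cell cycle control and DNA damage repair) were exposed to compounds. Growth inhibition was measured against vehicle-treated controls.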

[10] = NCI Yeast Anticancer Drug Screen. Data for the bub3 strain (AID 167); details: S. cerevisiae bub3 mutant strain, stronger effect = higher value
Procedure, shortened: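 Steps: expose the mutant yeast strain to compound; grow alongside vehicle-treated cultures; measure growth; express inhibition against the vehicle cultures.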

[11] = NCI Yeast Anticancer Drug Screen. Data for the wt2 strain (AID 169);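 note: 0% = growth of vehicle-treated yeast cultures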; details: S. cerevisiae wt2 strain growth inhibition, stronger effect = higher value
Procedure, shortened: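 Yeast cells were exposed to test compounds, and growth inhibition was measured relative to vehicle-treated controls.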

[12] = NCI Yeast Anticancer Drug Screen. Data for the mlh1 strain (AID 171);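 note: 0% = growth of vehicle-treated control cultures of the same strain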; details: S. cerevisiae mlh1 strain growth inhibition, stronger effect = higher value
Procedure, shortened: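 Yeast carrying a defined genetic alteration in DNA damage repair or cell cycle control were exposed to test compounds. Growth inhibition was measured relative to vehicle-treated controls.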

[13] = NCI Yeast Anticancer Drug Screen. Data for the sgs1 strain (AID 173);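 note: 0% = growth of vehicle-only control cultures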; details: S. cerevisiae sgs1 mutant, stronger effect = higher value
Procedure, shortened: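 Yeast mutant strains carrying defined defects in DNA damage repair or cell cycle control were exposed to test compounds. Growth inhibition was scored against vehicle-treated controls.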

[14] = NCI Yeast Anticancer Drug Screen. Data for the mlh1 rad18 strain (AID 175); details: S. cerevisiae mlh1 rad18 strain growth inhibition, stronger effect = higher value
Procedure, shortened: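 Growth inhibition of the yeast strain was measured after compound exposure and expressed relative to vehicle-treated controls. The strain carries defined defects in DNA damage repair.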

[15] = NCI Yeast Anticancer Drug Screen. Data for the rad18 strain (AID 177); details: S. cerevisiae rad18 mutant growth inhibition, stronger effect = higher value
Procedure, shortened: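 Yeast carrying a defined DNA damage repair alteration were exposed to compounds. Growth inhibition was expressed relative to vehicle-treated controls.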

[16] = at 5.0 µM (retest, dose inferred, filed as 0.5)
[17] = at 50.0 µM (retest, dose inferred, filed as 5.0)

Measured: growth inhibition

Cc1ccc2occ/c(=N\Nc3ccccc3)c2c1
inactive: [1]; at 1.2 µM -3% | [1]; at 3.7 µM -4% | [1]; at 11.0 µM 8% | [1]; at 33.0 µM 33% | [1]; at 100.0 µM 39% | [2]; at 1.2 µM 2% | [2]; at 3.7 µM -5% | [2]; at 11.0 µM 4% | [2]; at 33.0 µM 11% | [2]; at 100.0 µM 16% | [3]; at 1.2 µM 1% | [3]; at 3.7 µM -3% | [3]; at 11.0 µM 4% | [3]; at 33.0 µM 58% | [3]; at 100.0 µM 55% | [4]; at 1.2 µM 5% | [4]; at 3.7 µM -7% | [4]; [16] -16% | [4]; at 11.0 µM 6% | [4]; at 33.0 µM 57% | [4]; [17] 31% | [4]; at 100.0 µM 58% | [5]; at 1.2 µM -4% | [5]; at 3.7 µM -4% | [5]; [16] -11% | [5]; at 11.0 µM -2% | [5]; at 33.0 µM 17% | [5]; [17] 23% | [5]; at 50.0 µM 52.7% | [5]; at 100.0 µM 24% | [6]; at 1.2 µM -2% | [6]; at 3.7 µM -2% | [6]; at 11.0 µM -4% | [6]; at 33.0 µM 39% | [6]; at 100.0 µM 45% | [7]; [16] -1% | [8]; at 1.2 µM -9% | [8]; at 3.7 µM -7% | [8]; at 11.0 µM 5% | [8]; at 33.0 µM -1% | [8]; at 100.0 µM 12% | [9]; [16] -21% | [9]; [17] -23% | [9]; at 50.0 µM -23.1% | [10]; at 1.2 µM -4% | [10]; at 3.7 µM -4% | [10]; [16] -4% | [10]; at 11.0 µM -4% | [10]; at 33.0 µM 64% | [11]; at 1.2 µM -2% | [11]; at 3.7 µM -4% | [11]; at 11.0 µM 7% | [11]; at 33.0 µM 55% | [11]; at 100.0 µM 57% | [12]; at 1.2 µM -1% | [12]; at 3.7 µM -5% | [12]; at 11.0 µM -1% | [12]; at 33.0 µM 59% | [12]; at 100.0 µM 63% | [13]; at 1.2 µM -1% | [13]; at 3.7 µM -4% | [13]; at 11.0 µM 4% | [13]; at 33.0 µM 53% | [13]; at 100.0 µM 57% | [14]; [16] -5% | [14]; [17] 52% | [14]; at 50.0 µM 68.3% | [15]; at 1.2 µM -2% | [15]; at 3.7 µM -1% | [15]; at 11.0 µM 7% | [15]; at 33.0 µM 62% | [15]; at 100.0 µM 64%
active: [4]; at 50.0 µM 73.8% | [7]; [17] 70% | [7]; at 50.0 µM 82.5% | [10]; [17] 70% | [10]; at 50.0 µM 87.8% | [10]; at 100.0 µM 70%

CC(C)c1cccc(O)c(=O)c1
47% (inactive) and 100% (active): [5]; [17]
inactive: [1]; at 1.2 µM 2% | [1]; at 3.7 µM -3% | [1]; at 11.0 µM 0% | [1]; at 33.0 µM 18% | [2]; at 1.2 µM -1% | [2]; at 3.7 µM -1% | [2]; at 11.0 µM -1% | [2]; at 33.0 µM 38% | [3]; at 1.2 µM 5% | [3]; at 3.7 µM 8% | [3]; at 11.0 µM -20% | [3]; at 33.0 µM 13% | [4]; at 1.2 µM -7% | [4]; at 3.7 µM -9% | [4]; [16] -1% and 2% | [4]; at 11.0 µM -8% | [4]; at 33.0 µM 27% | [5]; at 1.2 µM -1% | [5]; at 3.7 µM 2% | [5]; [16] -43% and 0% | [5]; at 11.0 µM 6% | [5]; at 33.0 µM 47% | [6]; at 1.2 µM 6% | [6]; at 3.7 µM 4% | [6]; at 11.0 µM 9% | [7]; [16] -2% and 9% | [8]; at 1.2 µM 3% | [8]; at 3.7 µM 4% | [8]; at 11.0 µM 2% | [8]; at 33.0 µM 25% | [9]; [16] -4% and 4% | [10]; at 1.2 µM 5% | [10]; at 3.7 µM -2% | [10]; [16] -7% and 0% | [10]; at 11.0 µM -4% | [10]; at 33.0 µM 13% | [11]; at 1.2 µM 9% | [11]; at 3.7 µM 14% | [11]; at 11.0 µM 13% | [12]; at 1.2 µM -6% | [12]; at 3.7 µM -1% | [12]; at 11.0 µM 2% | [12]; at 33.0 µM 46% | [14]; [16] -3% and 7% | [15]; at 1.2 µM -6% | [15]; at 3.7 µM 1% | [15]; at 11.0 µM 2% | [15]; at 33.0 µM 18%
active: [1]; at 100.0 µM 99% | [2]; at 100.0 µM 98% | [3]; at 100.0 µM 98% | [4]; at 50.0 µM 98.5% and 92.5% | [4]; at 100.0 µM 98% | [5]; at 50.0 µM 99% and 94.2% | [5]; at 100.0 µM 98% | [6]; at 33.0 µM 74% | [6]; at 100.0 µM 99% | [7]; at 50.0 µM 93.9% and 93.2% | [8]; at 100.0 µM 98% | [9]; at 50.0 µM 96.3% and 89.7% | [10]; at 50.0 µM 99.3% and 93.2% | [10]; at 100.0 µM 98% | [11]; at 33.0 µM 70% | [11]; at 100.0 µM 99% | [12]; at 100.0 µM 99% | [14]; at 50.0 µM 98.4% and 91.7% | [15]; at 100.0 µM 98%
36% (inactive) and 99% (active): [7]; [17]
52% (inactive) and 99% (active): [4]; [17]
40% (inactive) and 99% (active): [14]; [17]
12% (inactive) and 99% (active): [9]; [17]
18% (inactive) and 99% (active): [10]; [17]
